# From PubChem BioAssay (NCI)
# The panel holds about 83,000 compounds, 20% with a hit somewhere; the sample as a whole holds those more often.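 Each cell line was grown in a 96-well plate and treated with one concentration of compound for 48 hours. Values below 10 were considered active.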 Unmarked numbers belong to inactive results. Active and inactive are the calls of the source.
# Key:
# Assay in all cases: NCI-60 one-dose screen, 48 h (100 = growth as untreated, 0 = no growth, -100 = all killed)
# Settings in all cases: 10 µM unless noted
# HCT-15 colon = tested on: HCT-15 colon
# HT29 colon = tested on: HT29 colon
# SNB-75 CNS = tested on: SNB-75 CNS
# SNB-19 CNS = tested on: SNB-19 CNS
# U251 CNS = tested on: U251 CNS
# PC-3 prostate = tested on: PC-3 prostate
# SK-MEL-5 melanoma = tested on: SK-MEL-5 melanoma
# UACC-62 melanoma = tested on: UACC-62 melanoma
# LOX IMVI melanoma = tested on: LOX IMVI melanoma
# SK-MEL-28 melanoma = tested on: SK-MEL-28 melanoma
# SK-MEL-2 melanoma = tested on: SK-MEL-2 melanoma
# EKVX NSCLC = tested on: EKVX NSCLC
# SN12C renal = tested on: SN12C renal
# UO-31 renal = tested on: UO-31 renal
# TK-10 renal = tested on: TK-10 renal
# ACHN renal = tested on: ACHN renal
# CAKI-1 renal = tested on: CAKI-1 renal
# A498 renal = tested on: A498 renal
# CCRF-CEM leukemia = tested on: CCRF-CEM leukemia
# MOLT-4 leukemia = tested on: MOLT-4 leukemia
Compound,growth (HCT-15 colon),growth (HT29 colon),growth (SNB-75 CNS),growth (SNB-19 CNS),growth (U251 CNS),growth (PC-3 prostate),growth (SK-MEL-5 melanoma),growth (UACC-62 melanoma),growth (LOX IMVI melanoma),growth (SK-MEL-28 melanoma),growth (SK-MEL-2 melanoma),growth (EKVX NSCLC),growth (SN12C renal),growth (UO-31 renal),growth (TK-10 renal),growth (ACHN renal),growth (CAKI-1 renal),growth (A498 renal),growth (CCRF-CEM leukemia),growth (MOLT-4 leukemia)
Cc1[nH]c(C(=O)Nc2ccc(C(=O)N3CCNCC3)cc2OC(C)C)c(Cl)c1Cl,49.7%,9.76% (active),77.5%,77.5%,35.8%,71.5%,93.4%,102%,-16% (active),105%,106%,82.8%,80.1%,47.9%,79.2%,67.7%,48.8%,64.4%,27.7%,54.1%
CN(C)CCS(=O)(=O)Nc1cc(-c2ccc3ncc(C#N)c(Nc4ccc(F)c(Cl)c4)c3c2)cnc1Cl,-14.6% (active),5.5% (active),-21% (active),-67.2% (active),-46.2% (active),-43.5% (active),-89.8% (active),-77.2% (active),-61.3% (active),-31.5% (active),-40.4% (active),-43.5% (active),0.75% (active),-55.5% (active),-35.5% (active),8.58% (active),-42.3% (active),-49.9% (active),1.06% (active),-25.9% (active)
COc1ccc(-c2csc(NC(=O)N3CCN(c4cc5c(cc4F)c(=O)c(C(=O)O)cn5C4CC4)CC3)n2)cc1,14.6%,2.34% (active),-2.38% (active),20.8%,6.54% (active),-0.577% (active),-39.9% (active),-14.2% (active),-76.4% (active),33.7%,-20.4% (active),23.1%,5.86% (active),1.86% (active),25.5%,9.82% (active),29%,-15% (active),7.96% (active),3.03% (active)
Cc1cc(C)c(-c2c(N)cc(Br)cc2Br)c(N)c1,46.5%,48.7%,22.9%,63.4%,37.4%,63.3%,29.3%,58%,32.8%,51.1%,44.1%,65.9%,68.7%,61.5%,72%,75.1%,50.3%,70.9%,26.4%,34.4%
